# Source: PubChem BioAssay
# ATG4B inhibitor: inhibitors of human ATG4B cysteine protease | Q9Y4P1 | inhibition, % at 8.33 µM | hit rate 0.51% among 340,000 | ATG4B cleavage of LC3-PLA2, NBD-HPC fluorescence, 1 h | AID 504462; in the data active = inhibition above about 40%
# Target sequence (Q9Y4P1 whole entry, looked up): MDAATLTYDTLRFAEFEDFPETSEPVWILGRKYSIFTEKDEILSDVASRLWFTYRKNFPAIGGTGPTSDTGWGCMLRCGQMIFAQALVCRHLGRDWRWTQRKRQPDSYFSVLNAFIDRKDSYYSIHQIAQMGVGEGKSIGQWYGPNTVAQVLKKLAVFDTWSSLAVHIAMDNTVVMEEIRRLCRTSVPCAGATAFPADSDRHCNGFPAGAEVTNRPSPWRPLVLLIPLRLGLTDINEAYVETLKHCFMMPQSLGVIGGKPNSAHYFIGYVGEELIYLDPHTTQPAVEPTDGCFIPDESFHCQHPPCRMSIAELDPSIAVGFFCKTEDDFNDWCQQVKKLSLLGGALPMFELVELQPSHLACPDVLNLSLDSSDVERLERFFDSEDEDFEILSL
# Mot1-301 SUMO: inhibitors of SUMOylation pathway: yeast Mot1-301 growth rescue. S. cerevisiae Mot1-301 growth rescue, ATP luminescence, 38.5C; percent above DMSO median, 100 means doubled. growth rescue, % at 18.8 µM. hit rate 1% among 320,000;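 active = every valid replicate shows activation above 250% relative to neutral control wells; inactive = the rest, any valid replicate at or below 250%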;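 also: OY570 slx delta 5 strain wells were the positive control but not used for scaling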
# Calb FLC: C. albicans growth modulation with fluconazole; hit rate 0.57% among 300,000; AID 1979; growth inhibition, % (no concentration beside the values); C. albicans CaCi-2 (fluconazole-resistant clinical isolate) + fluconazole, Alamar Blue growth, 48 h;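 active = growth inhibition above about 58% in most replicates, limit read from the data, passing the limit was not always enough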;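 also: all wells also contain fluconazole at 8 µg/ml as a sub-toxic cotreatment; 0% = median of DMSO wells and 100% = median of geldanamycin control wells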
# FAS-TE inh: FAS thioesterase (human) inhibition. recombinant FAS-TE, OMFH fluorogenic substrate, fluorescence endpoint. inhibition, % at 15 µM. P49327. hit rate 0.67% among 360,000. AID 602261;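 active = compounds whose normalised, plate-corrected inhibition of enzyme fluorescence in the single-dose primary screen is 50% or more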;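 also: 0% = DMSO with enzyme and 100% = substrate without enzyme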
# NadD inh: inhibitors of Staphylococcus aureus NadD; purified NadD enzyme, colorimetric absorbance read-out; AID 602399; hit rate 0.78% among 360,000; inhibition, % at 20 µM; in the data active = inhibition above about 26%
# FAS-TE conf: confirmation of human fatty acid synthase thioesterase inhibitors | hit rate 45% among 2,300 | shares compounds with FAS-TE inh | AID 624325 | inhibition, % at 15 µM | recombinant FAS-TE, OMFH fluorogenic substrate, fluorescence;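 active = compounds inhibiting the enzyme by at least 50% at 15 µM in any one of the replicates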;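 also: 0% = enzyme with DMSO only and 100% = wells lacking enzyme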
# The depositor's hits bear a star; . = no result shown. This is a sample that favours compounds with a hit; in the whole collection about 3.1% have one here.
SMILES,ATG4B inhibitor,Mot1-301 SUMO,Calb FLC,FAS-TE inh,NadD inh,FAS-TE conf
CC(C)(C)c1ccc(COC(=O)CN2C(=O)NC3(CCCC3)C2=O)cc1,-11,8,0,68*,-3,76*
CN(CC(=O)Nc1ccc(Cl)c(Cl)c1)C(=O)C12CC3CC(CC(C3)C1)C2,-12,6,0,54*,4,19
CCN(CC)C(=O)Cn1cc(C(=O)C(=O)N2CCN(c3ccc(OC)cc3)CC2)c2ccccc21,9,-18,21,0,6,.
O=C(CSc1ccc(Cl)cc1)N1CCN(c2ncc(C(F)(F)F)cc2Cl)CC1,3,17,11,53*,4,25
CC(CCc1ccco1)NC(=O)c1cccc2c1C(=O)N(C1CCCCC1)C2 (stereo not given),0,-3,7,63*,6,9
Cc1ccc(S(=O)(=O)N(C)C[C@@H]2Oc3ccc(NC(=O)Nc4cccc5ccccc45)cc3C(=O)N([C@H](C)CO)C[C@H]2C)cc1,11,10,.,67*,25,7
Cc1ccc([C@@H]2CC(=O)[C@@H]3CN(S(=O)(=O)c4ccccc4C)[C@H](c4ccc(Cl)cc4)C[C@@H]3N2S(=O)(=O)c2ccc(C)cc2)cc1,.,.,.,19,20,.
CS(=O)(=O)c1ccc(C(=O)OCC(=O)N2CCCc3ccccc32)cc1,-7,15,-2,-6,0,.
Cc1ccnc(NC(=O)CNC(=O)c2ccccc2Br)c1,-3,-2,1,-6,-4,.
Cc1csc(=O)n1CCC(=O)NCc1ccc(F)cc1,1,-4,.,-4,-4,.
CCCOc1ccc(NC(=O)CC2C(=O)N(CC)C(=S)N2Cc2cccs2)cc1 (stereo not given),12,30,3,59*,-8,65*
Cc1ccc(Cl)cc1N1CCN(C(=O)c2noc(C(C)C)c2[N+](=O)[O-])CC1,-7,-6,-30,23,-5,.
Nc1nc2ccccc2[nH]1,-4,7,-5,-6,-5,.
O=C(C1=NN(c2ccccc2)C2C(=O)N(c3ccccc3Cl)C(=O)C12)c1ccccc1 (stereo not given),4,-3,-1,52*,11,-17
COC(=O)c1ccc(CSc2nc(C(F)F)cc(C)c2C#N)o1,-1,1,17,53*,-3,43*
Cc1cc(S(=O)(=O)ON2C(=O)c3ccccc3C2=O)ccc1F,-1,-3,9,82*,6,79*
C/C(=N\N1CCN(Cc2ccccc2Cl)CC1)c1ccc(F)cc1,1,26,2,17,3,.
CCOc1cccc2sc(N(CCN(CC)CC)C(=O)c3cccc([N+](=O)[O-])c3)nc12,3,-19,-1,9,-1,.
CC(C)CCN1C(=O)c2ccc(C(=O)OCn3nnc4ccccc4c3=O)cc2C1=O,-12,2,7,55*,-3,17
COc1ccccc1N1CN(S(=O)(=O)c2ccc(C)cc2)c2nc3ccccc3nc21,-8,-22,.,57*,12,24
CCCCNC(=S)N(C)/N=C/c1ccc2c(c1)OCO2,-11,-12,10,53*,-3,43
Cc1ccc(S(=O)(=O)c2nnn3c2nc(NCCCN2CCCC2=O)c2ccccc23)cc1C,-17,23,18,71*,1,69*
CC1CCN(S(=O)(=O)c2ccc3c(c2)c(=O)c(C(=O)NCc2ccco2)cn3C)CC1,-10,-11,4,71*,3,80*
Cc1ccc(S(=O)(=O)N2CCOCC2)cc1C(=O)NCCN1C(=O)S/C(=C\c2ccccc2Cl)C1=O,-6,-4,4,56*,0,31
c1ccc(N2CC3COc4ccccc4C3=N2)cc1 (stereo not given),3,.,.,30,-1,.
SMILES,ATG4B inhibitor,Mot1-301 SUMO,Calb FLC,FAS-TE inh,NadD inh,FAS-TE conf
COc1ccc(NC(=O)COC(=O)C2CC2)cc1S(=O)(=O)N1CCCCC1,-3,-21,.,-3,1,.
CCc1ccc(C(=O)COC(=O)c2cc([N+](=O)[O-])ccc2NCCO)cc1,-15,-4,2,84*,-10,73*
O=C(NN=Cc1c(O)ccc2ccccc12)c1ccc2c(c1)OCO2,3,-6,.,4,11,.
CCC(C)c1ccc(OCC(=O)Nc2ccc3c(c2)C(=O)NC3=O)cc1 (stereo not given),-6,1,1,0,0,.
CCc1nc2c(OCc3ccc(C(F)(F)F)cc3)cccn2c1N(C=O)Cc1ccc(OC)cc1,.,.,.,57*,-1,52*
Cn1cc([N+](=O)[O-])c(C(=O)Nc2ccc(C3CCCCC3)cc2)n1,-6,5,37,52*,-16,49
Cc1ccc2c(c1)C(c1ccccc1)N(C(=O)c1cccc([N+](=O)[O-])c1)CC(=O)N2 (stereo not given),-3,-15,21,78*,-1,87*
Cc1ccccc1-n1c(SCC(=O)Nc2c(C)cccc2C)nc(O)cc1=O,6,-3,34,-1,4,.
Cc1nn(-c2ccccc2)c(N2CCCC2)c1/C=N/NC(=O)c1cc(-c2ccccn2)nc2ccccc12,15,-9,-11,77*,22,26
CCN(CC)c1cc2nonc2c2nonc12,-4,25,8,51*,-3,45*
O=C(Cn1c2[n+](c3ccc(C(F)(F)F)cc31)CCCCC2)Nc1ccc(Br)cc1,8,-12,-27,-3,-1,.
O=C1[C@H]2[C@@H](c3ccc(F)cc3)N3C(=O)N(c4ccccc4)C(=O)[C@@]3(Cc3ccccc3)[C@H]2C(=O)N1C1CCCCC1,-21,45,1,59*,1,36*
N#Cc1c(N)n(Cc2ccccc2)c(=O)c2cc([N+](=O)[O-])ccc12,0,-13,-3,44,-9,.
CO/N=C(/CNC(=O)c1ccc(F)cc1)c1ccc(Cl)cc1,6,63,-7,2,-9,.
O=C(c1cccc2ccccc12)C1CCCN(C(=O)c2ccc(N3CCOCC3)cc2)C1 (stereo not given),-5,-7,-13,2,8,.
O=C(Sc1nnc(-c2ccccc2)o1)N1c2ccccc2Sc2ccccc21,1,-7,-6,60*,3,28*
O=C(N/C(=C\c1ccc(Br)cc1)C(=O)N1CCOCC1)c1ccc([N+](=O)[O-])cc1,-5,76,13,91*,1,93*
